Data on eleven sequences can be found in publication PMC11006913.

Assay in all cases: PBM; 200 nM protein, PBS
Conditions in all cases: dsDNA, one strand shown

The target of test [1] is HOXC9 (Homo sapiens, UniProt P31274 178-260, K195R).
The target of test [2] is HOXC10 (Homo sapiens, UniProt Q9NYD6 254-340).
In test [3] the target is HOXC9 (Homo sapiens, UniProt P31274 178-260).
In test [4] the target is MSX2 (Homo sapiens, UniProt P35548 130-214, R199I).
The target in test [5] is ALX3 (Homo sapiens, UniProt O95076 139-225, N203Q).
Chain of ALX3 (Homo sapiens, UniProt O95076 139-225, N203Q) (O95076 139-225 N203Q): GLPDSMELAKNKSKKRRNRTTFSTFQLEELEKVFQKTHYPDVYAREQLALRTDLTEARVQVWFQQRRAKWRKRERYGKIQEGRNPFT
Test [6] has as its target HOXC9 (Homo sapiens, UniProt P31274 178-260, R193K).
The target of test [7] is HOXC10 (Homo sapiens, UniProt Q9NYD6 254-340, K271E).
Chain of HOXC10 (Homo sapiens, UniProt Q9NYD6 254-340, K271E) (Q9NYD6 254-340 K271E): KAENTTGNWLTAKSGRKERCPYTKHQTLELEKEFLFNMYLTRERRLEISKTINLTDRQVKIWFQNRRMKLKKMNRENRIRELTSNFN
The target of test [8] is MSX2 (Homo sapiens, UniProt P35548 130-214).
Chain of MSX2 (Homo sapiens, UniProt P35548 130-214) (P35548 130-214): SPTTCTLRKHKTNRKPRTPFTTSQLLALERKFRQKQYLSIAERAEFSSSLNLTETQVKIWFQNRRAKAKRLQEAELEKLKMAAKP
Test [9] deals with ALX3 (Homo sapiens, UniProt O95076 139-225).
Chain of ALX3 (Homo sapiens, UniProt O95076 139-225) (O95076 139-225): as the sequence (O95076 139-225 N203Q) above, with Q65N counted along it
In test [10] the target is ALX3 (Homo sapiens, UniProt O95076 139-225, L168Q).
Chain of ALX3 (Homo sapiens, UniProt O95076 139-225, L168Q) (O95076 139-225 L168Q): as the sequence (O95076 139-225 N203Q) above, with L30Q, Q65N counted along it
Test [11] deals with HOXC9 (Homo sapiens, UniProt P31274 178-260, R222W).
Chain of HOXC9 (Homo sapiens, UniProt P31274 178-260, R222W) (P31274 178-260 R222W): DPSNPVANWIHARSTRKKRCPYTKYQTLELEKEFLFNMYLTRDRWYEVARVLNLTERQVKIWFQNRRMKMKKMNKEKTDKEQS
The target in test [12] is ALX3 (Homo sapiens, UniProt O95076 139-225, L168V).
Chain of ALX3 (Homo sapiens, UniProt O95076 139-225, L168V) (O95076 139-225 L168V): as the sequence (O95076 139-225 N203Q) above, with L30V, Q65N counted along it
Test [13] deals with MSX2 (Homo sapiens, UniProt P35548 130-214, F161Y).
Chain of MSX2 (Homo sapiens, UniProt P35548 130-214, F161Y) (P35548 130-214 F161Y): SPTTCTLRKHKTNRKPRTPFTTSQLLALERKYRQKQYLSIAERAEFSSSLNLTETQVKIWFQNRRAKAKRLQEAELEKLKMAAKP
Test [14] has as its target ALX3 (Homo sapiens, UniProt O95076 139-225, N203S).
For test [15], the target named is HOXA2 (Homo sapiens, UniProt O43364 129-215, R185T).
Chain of HOXA2 (Homo sapiens, UniProt O43364 129-215, R185T) (O43364 129-215 R185T): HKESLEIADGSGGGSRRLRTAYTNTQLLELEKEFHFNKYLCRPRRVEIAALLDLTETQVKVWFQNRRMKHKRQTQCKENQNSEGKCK
For test [16], the target named is HOXA2 (Homo sapiens, UniProt O43364 129-215, R185K).
Chain of HOXA2 (Homo sapiens, UniProt O43364 129-215, R185K) (O43364 129-215 R185K): as the sequence (O43364 129-215 R185T) above, with T57K counted along it
The target in test [17] is HOXA2 (Homo sapiens, UniProt O43364 129-215, Y150S).
Chain of HOXA2 (Homo sapiens, UniProt O43364 129-215, Y150S) (O43364 129-215 Y150S): as the sequence (O43364 129-215 R185T) above, with Y22S, T57R counted along it
In test [18] the target is HOXA2 (Homo sapiens, UniProt O43364 129-215).
Chain of HOXA2 (Homo sapiens, UniProt O43364 129-215) (O43364 129-215): as the sequence (O43364 129-215 R185T) above, with T57R counted along it
Test [19] has as its target HOXD13 (Homo sapiens, UniProt P35453 263-343, T313R).
The target of test [20] is HOXD13 (Homo sapiens, UniProt P35453 263-343).
Chain of HOXD13 (Homo sapiens, UniProt P35453 263-343) (P35453 263-343): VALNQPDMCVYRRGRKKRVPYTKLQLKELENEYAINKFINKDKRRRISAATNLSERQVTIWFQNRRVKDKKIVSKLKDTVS
For test [21], the target named is HOXD13 (Homo sapiens, UniProt P35453 263-343, T313A).
Chain of HOXD13 (Homo sapiens, UniProt P35453 263-343, T313A) (P35453 263-343 T313A): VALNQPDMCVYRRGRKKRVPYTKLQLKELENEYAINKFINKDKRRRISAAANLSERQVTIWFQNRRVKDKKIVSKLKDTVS
Another test addresses HOXB9 (Homo sapiens, UniProt P17482 171-250, R186Q).
Test [22] addresses PROP1 (Homo sapiens, UniProt O75360 56-141).
Test [23] concerns the target PROP1 (Homo sapiens, UniProt O75360 56-141, R99H).
The target in test [24] is PROP1 (Homo sapiens, UniProt O75360 56-141, F88S).
Chain of PROP1 (Homo sapiens, UniProt O75360 56-141, F88S) (O75360 56-141 F88S): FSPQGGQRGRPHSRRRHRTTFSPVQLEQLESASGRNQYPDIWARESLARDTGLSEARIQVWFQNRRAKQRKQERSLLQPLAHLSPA

Chain of MSX2 (Homo sapiens, UniProt P35548 130-214, R199I) (P35548 130-214 R199I): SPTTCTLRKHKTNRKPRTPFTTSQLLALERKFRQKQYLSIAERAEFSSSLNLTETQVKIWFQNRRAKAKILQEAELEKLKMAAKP
Chain of HOXC9 (Homo sapiens, UniProt P31274 178-260, R193K) (P31274 178-260 R193K): as the sequence (P31274 178-260 R222W) above, with R16K, W45R counted along it
Chain of HOXC9 (Homo sapiens, UniProt P31274 178-260) (P31274 178-260): as the sequence (P31274 178-260 R222W) above, with W45R counted along it
Chain of HOXD13 (Homo sapiens, UniProt P35453 263-343, T313R) (P35453 263-343 T313R): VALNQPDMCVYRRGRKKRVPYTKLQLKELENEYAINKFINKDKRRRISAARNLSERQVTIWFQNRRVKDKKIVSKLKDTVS
Chain of HOXC9 (Homo sapiens, UniProt P31274 178-260, K195R) (P31274 178-260 K195R): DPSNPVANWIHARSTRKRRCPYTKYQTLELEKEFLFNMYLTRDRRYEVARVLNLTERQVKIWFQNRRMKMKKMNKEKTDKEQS
Chain of HOXB9 (P17482 171-250 R186Q): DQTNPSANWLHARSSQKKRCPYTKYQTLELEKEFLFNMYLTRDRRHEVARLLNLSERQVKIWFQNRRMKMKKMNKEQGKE
Chain of PROP1 (Homo sapiens, UniProt O75360 56-141) (O75360 56-141): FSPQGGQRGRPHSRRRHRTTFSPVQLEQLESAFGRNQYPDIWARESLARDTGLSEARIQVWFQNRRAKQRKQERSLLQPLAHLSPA
Chain of HOXC10 (Homo sapiens, UniProt Q9NYD6 254-340) (Q9NYD6 254-340): as the sequence (Q9NYD6 254-340 K271E) above, with E18K counted along it
Chain of PROP1 (Homo sapiens, UniProt O75360 56-141, R99H) (O75360 56-141 R99H): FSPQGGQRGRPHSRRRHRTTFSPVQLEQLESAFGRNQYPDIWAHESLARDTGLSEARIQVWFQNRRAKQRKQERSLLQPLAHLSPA
Chain of ALX3 (Homo sapiens, UniProt O95076 139-225, N203S) (O95076 139-225 N203S): as the sequence (O95076 139-225 N203Q) above, with Q65S counted along it

As to AGCCCTCC, the binding signal with HOXC9 [1] is 9.66 upbm affinity estimate (log intensity, higher = more binding, comparable within an allelic series); with HOXC10 [2], 10 upbm affinity estimate (log intensity, higher = more binding, comparable within an allelic series); with HOXC9 [3], 9.73 upbm affinity estimate (log intensity, higher = more binding, comparable within an allelic series); in the test with MSX2 [4], 9.53 upbm affinity estimate (log intensity, higher = more binding, comparable within an allelic series); in the test with ALX3 [5] it was 7.79 upbm affinity estimate (log intensity, higher = more binding, comparable within an allelic series); with HOXC9 [6], 9.66 upbm affinity estimate (log intensity, higher = more binding, comparable within an allelic series). Further, the binding signal with HOXC10 [7] was 10 upbm affinity estimate (log intensity, higher = more binding, comparable within an allelic series); in the test with MSX2 [8], 9.44 upbm affinity estimate (log intensity, higher = more binding, comparable within an allelic series); in the test with ALX3 [9], 7.83 upbm affinity estimate (log intensity, higher = more binding, comparable within an allelic series); in the test with ALX3 [10], 7.75 upbm affinity estimate (log intensity, higher = more binding, comparable within an allelic series); with HOXC9 [11] it was 9.65 upbm affinity estimate (log intensity, higher = more binding, comparable within an allelic series); with ALX3 [12], 7.79 upbm affinity estimate (log intensity, higher = more binding, comparable within an allelic series). In addition, the binding signal is 9.49 upbm affinity estimate (log intensity, higher = more binding, comparable within an allelic series) with MSX2 [13] and 7.76 upbm affinity estimate (log intensity, higher = more binding, comparable within an allelic series) with ALX3 [14].
For CCTGCCGC, the binding signal with HOXC9 [1] was 9.4 upbm affinity estimate (log intensity, higher = more binding, comparable within an allelic series); with HOXA2 [15], 6.91 upbm affinity estimate (log intensity, higher = more binding, comparable within an allelic series); in the test with HOXC9 [3], 9.49 upbm affinity estimate (log intensity, higher = more binding, comparable within an allelic series); in the test with HOXC9 [6], 9.31 upbm affinity estimate (log intensity, higher = more binding, comparable within an allelic series); with HOXA2 [16] it was 9.96 upbm affinity estimate (log intensity, higher = more binding, comparable within an allelic series); with HOXC9 [11], 9.67 upbm affinity estimate (log intensity, higher = more binding, comparable within an allelic series). For the same sequence, the binding signal with HOXA2 [17] was 10.4 upbm affinity estimate (log intensity, higher = more binding, comparable within an allelic series); with HOXA2 [18] it was 7.06 upbm affinity estimate (log intensity, higher = more binding, comparable within an allelic series).
As to ATTTAATA, the binding signal is 12.4 upbm affinity estimate (log intensity, higher = more binding, comparable within an allelic series) with HOXC9 [1]; 12.5 upbm affinity estimate (log intensity, higher = more binding, comparable within an allelic series) with HOXC9 [3]; 10.9 upbm affinity estimate (log intensity, higher = more binding, comparable within an allelic series) with HOXD13 [19]; 12.4 upbm affinity estimate (log intensity, higher = more binding, comparable within an allelic series) with HOXC9 [6]; 11.9 upbm affinity estimate (log intensity, higher = more binding, comparable within an allelic series) with HOXD13 [20]; 11.8 upbm affinity estimate (log intensity, higher = more binding, comparable within an allelic series) with HOXD13 [21]. The binding signal with HOXB9 was 11.4 upbm affinity estimate (log intensity, higher = more binding, comparable within an allelic series); in the test with HOXC9 [11] it was 11.1 upbm affinity estimate (log intensity, higher = more binding, comparable within an allelic series).
Take CGGGCCAG: the binding signal with HOXC9 [1] was 9.64 upbm affinity estimate (log intensity, higher = more binding, comparable within an allelic series); with HOXC9 [3] it was 9.85 upbm affinity estimate (log intensity, higher = more binding, comparable within an allelic series); in the test with MSX2 [4] it was 9.53 upbm affinity estimate (log intensity, higher = more binding, comparable within an allelic series); in the test with HOXC9 [6], 9.73 upbm affinity estimate (log intensity, higher = more binding, comparable within an allelic series); with MSX2 [8], 9.56 upbm affinity estimate (log intensity, higher = more binding, comparable within an allelic series); in the test with HOXC9 [11] it was 9.77 upbm affinity estimate (log intensity, higher = more binding, comparable within an allelic series). In the test with MSX2 [13], the binding signal is 9.66 upbm affinity estimate (log intensity, higher = more binding, comparable within an allelic series).
Turning to CACTAATA, the binding signal with HOXC9 [1] was 11.3 upbm affinity estimate (log intensity, higher = more binding, comparable within an allelic series); in the test with HOXC9 [3], 11.4 upbm affinity estimate (log intensity, higher = more binding, comparable within an allelic series); with HOXC9 [6] it was 11.4 upbm affinity estimate (log intensity, higher = more binding, comparable within an allelic series).
CGGAGCCC: the binding signal with HOXC9 [1] was 9.46 upbm affinity estimate (log intensity, higher = more binding, comparable within an allelic series); with HOXA2 [15], 7.2 upbm affinity estimate (log intensity, higher = more binding, comparable within an allelic series); with HOXC9 [3] it was 9.37 upbm affinity estimate (log intensity, higher = more binding, comparable within an allelic series); in the test with HOXC9 [6] it was 9.44 upbm affinity estimate (log intensity, higher = more binding, comparable within an allelic series); with HOXA2 [16], 10.2 upbm affinity estimate (log intensity, higher = more binding, comparable within an allelic series); with PROP1 [22] it was 6.65 upbm affinity estimate (log intensity, higher = more binding, comparable within an allelic series). Moreover, the binding signal was 6.77 upbm affinity estimate (log intensity, higher = more binding, comparable within an allelic series) with PROP1 [23]; 9.51 upbm affinity estimate (log intensity, higher = more binding, comparable within an allelic series) with HOXC9 [11]; 6.36 upbm affinity estimate (log intensity, higher = more binding, comparable within an allelic series) in the test with PROP1 [24]; 10.1 upbm affinity estimate (log intensity, higher = more binding, comparable within an allelic series) in the test with HOXA2 [17]; 7.02 upbm affinity estimate (log intensity, higher = more binding, comparable within an allelic series) with HOXA2 [18].
As for CTTATAAA, the binding signal with HOXC9 [1] is 11.3 upbm affinity estimate (log intensity, higher = more binding, comparable within an allelic series); with HOXC9 [3] it was 11.2 upbm affinity estimate (log intensity, higher = more binding, comparable within an allelic series); in the test with HOXD13 [19], 10.7 upbm affinity estimate (log intensity, higher = more binding, comparable within an allelic series); in the test with HOXC9 [6] it was 11.2 upbm affinity estimate (log intensity, higher = more binding, comparable within an allelic series); in the test with HOXD13 [20] it was 11.8 upbm affinity estimate (log intensity, higher = more binding, comparable within an allelic series); in the test with HOXD13 [21] it was 11.5 upbm affinity estimate (log intensity, higher = more binding, comparable within an allelic series).
With CACAATTA, the binding signal with HOXC9 [1] is 11.7 upbm affinity estimate (log intensity, higher = more binding, comparable within an allelic series); with HOXC9 [3], 11.7 upbm affinity estimate (log intensity, higher = more binding, comparable within an allelic series); with MSX2 [4] it was 12.1 upbm affinity estimate (log intensity, higher = more binding, comparable within an allelic series); with HOXC9 [6], 11.7 upbm affinity estimate (log intensity, higher = more binding, comparable within an allelic series); with MSX2 [8], 13.4 upbm affinity estimate (log intensity, higher = more binding, comparable within an allelic series); in the test with MSX2 [13] it was 13 upbm affinity estimate (log intensity, higher = more binding, comparable within an allelic series).
As for CTATAGAA, the binding signal with HOXC9 [1] is 11.1 upbm affinity estimate (log intensity, higher = more binding, comparable within an allelic series); with HOXC9 [3] it was 11 upbm affinity estimate (log intensity, higher = more binding, comparable within an allelic series); with HOXC9 [6], 11.1 upbm affinity estimate (log intensity, higher = more binding, comparable within an allelic series).
As to TCGGGCCA, the binding signal is 9.7 upbm affinity estimate (log intensity, higher = more binding, comparable within an allelic series) with HOXC9 [1]; 9.78 upbm affinity estimate (log intensity, higher = more binding, comparable within an allelic series) with HOXC9 [3]; 9.6 upbm affinity estimate (log intensity, higher = more binding, comparable within an allelic series) with MSX2 [4]; 9.55 upbm affinity estimate (log intensity, higher = more binding, comparable within an allelic series) in the test with HOXD13 [19]; 9.72 upbm affinity estimate (log intensity, higher = more binding, comparable within an allelic series) with HOXC9 [6]; 9.44 upbm affinity estimate (log intensity, higher = more binding, comparable within an allelic series) with HOXD13 [20]. The binding signal in the test with MSX2 [8] is 9.63 upbm affinity estimate (log intensity, higher = more binding, comparable within an allelic series); with HOXD13 [21] it was 9.66 upbm affinity estimate (log intensity, higher = more binding, comparable within an allelic series); with HOXC9 [11], 9.7 upbm affinity estimate (log intensity, higher = more binding, comparable within an allelic series); with MSX2 [13], 9.51 upbm affinity estimate (log intensity, higher = more binding, comparable within an allelic series).
Turning to GGAGAACC, the binding signal was 9.48 upbm affinity estimate (log intensity, higher = more binding, comparable within an allelic series) in the test with HOXC9 [1]; 9.62 upbm affinity estimate (log intensity, higher = more binding, comparable within an allelic series) in the test with HOXC9 [3]; 9.57 upbm affinity estimate (log intensity, higher = more binding, comparable within an allelic series) with HOXD13 [19]; 9.52 upbm affinity estimate (log intensity, higher = more binding, comparable within an allelic series) with HOXC9 [6]; 9.46 upbm affinity estimate (log intensity, higher = more binding, comparable within an allelic series) in the test with HOXD13 [20]; 9.73 upbm affinity estimate (log intensity, higher = more binding, comparable within an allelic series) with HOXD13 [21]. Besides, the binding signal in the test with HOXC9 [11] was 9.79 upbm affinity estimate (log intensity, higher = more binding, comparable within an allelic series).
